Bioassay records: PubChem BioAssay, several laboratories
The list is not random: actives were taken first. Their share in the collection is about 21%.
CYP2C9 activ: human CYP2C9 activators, primary screen, biochemical, luminescence; Cytochrome P450 2C9 (Homo sapiens), P11712; recombinant CYP2C9, luciferin-H conversion; hits give high values; factor 1 = untreated enzyme, 0 = blocked; activation factor at 5 µM; 96,000 tested, 1.4% active; AID 1024, 2008;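 active = activation factor of 2 or more for CYP2C9 at a 5 µM dose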;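 note: 0 = sulfaphenazole-blocked wells and 1 = vehicle-only wells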
CYP2C9 inh: blockers of cytochrome P450 2C9 activity – biochemical, luminescence, ADME assay, primary screen. 96,000 tested, 20% active. inhibition, % at 5 µM. AID 777, 2007. CYP2C9 Supersomes, luciferin-H conversion. P11712;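 active = blocking of liver enzyme CYP2C9 beyond about 50% at 5 µM, limit read from the data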
MRP-1 activ: H69AR viability gain despite doxorubicin, primary screen, MRP-1 activator project, H69AR cells, CellTiter-Glo; viability rescue; viability increase, % at 10 µM; 140,000 tested, 0.61% active; AID 799, 2007;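 active = viability gain under doxorubicin at or above a set limit, the compound median plus 3 SD, cut at about 4.7% in these data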;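 note: MRP-1 overexpressing cells given doxorubicin 25 µM after compound pretreatment; 18-22 h compound pretreatment then 72 h with doxorubicin before readout; 0% = doxorubicin-only wells and 100% = vehicle-treated cells without doxorubicin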
CYP2C19 activ: human CYP2C19 activators, primary screen, biochemical, luminescence | recombinant CYP2C19, luciferin-H EGE luminescence; hits give high values; 0 = fully inhibited enzyme, 1 = untreated enzyme | activation factor at 5 µM | 96,000 tested, under 10 active | AID 1025, 2008;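 active = activation factor of at least 2 at 5 µM in the primary screen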;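 note: 0 = wells with 2.5 mM tranylcypromine and 1 = vehicle-only wells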
Target sequence (P33261 whole entry, looked up): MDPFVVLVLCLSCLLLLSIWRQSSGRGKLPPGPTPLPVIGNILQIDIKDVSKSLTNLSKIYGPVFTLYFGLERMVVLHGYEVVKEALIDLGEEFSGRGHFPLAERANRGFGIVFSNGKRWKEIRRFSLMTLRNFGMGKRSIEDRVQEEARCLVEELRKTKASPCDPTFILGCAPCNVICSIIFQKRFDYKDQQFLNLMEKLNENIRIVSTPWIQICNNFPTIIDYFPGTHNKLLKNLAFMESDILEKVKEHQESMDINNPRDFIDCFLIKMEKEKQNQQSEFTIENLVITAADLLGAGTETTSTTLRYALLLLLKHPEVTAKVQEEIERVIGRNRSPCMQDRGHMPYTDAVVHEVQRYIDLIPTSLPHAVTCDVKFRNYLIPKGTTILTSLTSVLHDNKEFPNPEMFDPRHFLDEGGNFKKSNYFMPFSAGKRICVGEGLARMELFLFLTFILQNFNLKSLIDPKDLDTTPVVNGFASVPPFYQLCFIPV
MRP reversal: reversal of MRP1-mediated doxorubicin resistance, primary screen, H69AR cells, doxorubicin co-treatment; differential viability (reversal), % at 10 µM; 85,000 tested, 0.04% active; H69AR cells + 2 uM doxorubicin, CellTiter-Glo, 72 h; AID 602, 2007;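 active = viability drop by adding the cancer drug above about 55%, with treated viability meeting a 40% cutoff, limit read from the data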;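 note: viability without doxorubicin minus viability with 2 µM doxorubicin for each compound; larger differential means the compound sensitizes cells more to doxorubicin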
CYP2C19 inhib: blockers of cytochrome P450 2C19 activity – biochemical, luminescence, ADME assay, primary screen; P33261; inhibition, % at 5 µM; CYP2C19 Supersomes, luciferin-H EGE luminescence, 30 min; 96,000 tested, 21% active; AID 778, 2007;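 active = CYP2C19 inhibition above a set limit at 5 µM in the primary screen, cut at about 50% in these data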;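 note: plate controls were negative control wells for no effect and 2.5 mM tranylcypromine positive control for full effect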
* = called active by the depositor; / = no result given.

SMILES	CYP2C9 activ	CYP2C9 inh	MRP-1 activ	CYP2C19 activ	MRP reversal	CYP2C19 inhib
O=C(CSc1nc2ncc(Br)cc2[nH]1)c1ccc([N+](=O)[O-])cc1	/	/	-1	/	/	/
O=P(OCC1CC1)(c1ccccc1)c1ccccc1	/	/	-1	/	/	/
Cc1ccc(-c2cc(C(=O)Nc3c(C#N)cnn3C)no2)cc1	0.4	56*	0	1.2	6	-15
Cc1ccc2c(c1)cc(CN(Cc1cccs1)C(=O)c1ccco1)c1nnnn12	0.8	18	-2	0.9	-10	5
COc1ccc(OC)c(NC(=O)CC(NCCC2=CCCCC2)C(=O)O)c1 (stereo unspecified)	0.7	34	1	1	13	4
O=C(CC1NCCNC1=O)Nc1ccc2c(c1)OCO2 (stereo unspecified)	0.8	22	-2	0.9	9	6
CN(C)S(=O)(=O)c1ccc(C(=O)Nc2ccnn2C2CCCCC2)cc1	0.4	63*	-1	1	-3	-4
Cc1cc(=O)[nH]c(SCC(=O)Nc2ccccc2C#N)c1C#N	0.3	71*	0	0.4	/	64*
CCOc1cccc2cc(-c3nnc(NCc4ccco4)s3)c(=O)oc12	2.9*	-190	-2	0.9	1	10
COc1cc(C(=O)OCC(=O)c2cc(C)n(C)c2C)cc(OC)c1OC	2.5*	-148	-2	0.4	-40	58*
Cc1noc(C)c1CSc1nnc(-c2ccccc2)n1Cc1ccco1	0.5	54*	-1	0.5	17	50*
CC(CN1CCN(c2ccccc2)CC1)c1ccccc1 (stereo unspecified)	0.9	8	-3	0.7	/	31
Cc1cc(C)nc(SCC(=O)OCC(=O)Nc2nc3ccccc3s2)n1	/	/	-4	/	/	/
CCOC(=O)c1c(NC(=O)CSc2nnc(-c3ccncc3)n2Cc2ccco2)sc(C)c1C	0.1	87*	-1	0.2	15	84*
COc1ccc(S(=O)(=O)NCC2CCC(C(=O)NCc3ccco3)CC2)cc1 (stereo unspecified)	0.9	11	-4	1	6	-4
COC(=O)c1ccccc1NC(=O)CN(C)S(=O)(=O)c1cc(C)ccc1OC	0.3	67*	0	0.1	-2	94*
Clc1ccc(Oc2nnnn2-c2ccccc2)cc1	0.5	48	1	0.3	9	73*
O=C(c1ccccc1)c1cn[nH]c1-c1ccccc1O	0.8	21	-2	0.7	-6	26
O=C(NCC(=O)N1CCCC1)c1cccs1	1.1	-8	1	1.1	/	-9
CC1=C(C(=O)OCc2ccccc2)C(c2cccnc2)c2c(n(C)c(=O)n(C)c2=O)N1 (stereo unspecified)	0.4	60*	-4	0.1	/	94*
CCOC(=O)N1CCN(C(=O)c2ccc3nc(SCc4ccc(F)cc4)n(C)c3c2)CC1	0.3	65*	-1	0.5	/	49
Cc1c(NS(=O)(=O)c2cccc(C(=O)NCc3ccc(Cl)cc3)c2)c(=O)n(-c2ccccc2)n1C	0.7	33	1	0.5	2	51*
CSC1=C(C#N)C(c2ccc(C)cc2)C2=C(CCCC2=O)N1 (stereo unspecified)	0.8	16	-1	0.9	3	9
Cc1cc(OC(=O)c2cc(Cl)nc3ccccc23)ccc1Cl	0.9	8	-1	1	/	1
Cc1c(OC(=O)CNC(=O)OC(C)(C)C)ccc2c3c(c(=O)oc12)CCC3	2.7*	-173	-4	0.6	-5	41
SMILES	CYP2C9 activ	CYP2C9 inh	MRP-1 activ	CYP2C19 activ	MRP reversal	CYP2C19 inhib
CCC(C)(C)c1nnc(NC(=O)c2ccc([N+](=O)[O-])cc2)s1	1	3	2	1	/	-5
C=CCn1c(COc2ccc(OC)cc2)nnc1SCn1nnc2ccccc2c1=O	/	/	4	/	/	/
CCOC(=O)c1ccc(NC(=O)CSc2nnc(NC(=O)c3ccc(S(=O)(=O)N4CCOCC4)cc3)s2)cc1	/	/	-2	/	/	/
COc1ccccc1C1CC(c2ccc(Cl)cc2Cl)Nc2nc(N)nn21 (stereo unspecified)	0.6	39	5.6*	0.2	6	83*
COc1ccc(C(=O)CSc2nnc(CN3CCCC3)n2-c2ccc(F)cc2)c(OC)c1	/	/	-3	/	/	/
Cc1cccc(C)c1NC(=O)C(NC=O)c1ccc(N(C)C)cc1 (stereo unspecified)	0.4	60*	0	0.4	2	64*
O=C(NCc1cccnc1)c1ccc(CS(=O)(=O)Cc2ccc(Cl)cc2)o1	0.3	65*	-1	0	15	100*
COCc1cc(C)nc(OCC(=O)N/N=C/c2ccc(O)cc2)c1C#N	/	/	-3	/	/	/
CCOCCn1c(COc2ccc(C)cc2)nc2ccccc21	/	/	-1	/	/	/
N#CCCS(=O)(=O)c1nnnn1-c1ccccc1	1.1	-9	/	1	-1	-2
CCOc1ccc(NC(=O)CN(C)c2nnnn2-c2ccccc2)cc1OCC	0.7	27	-1	0.3	2	72*
O=C(N/N=C/c1ccc([N+](=O)[O-])o1)c1cc(-c2cccc(Br)c2)nc2ccccc12	0.4	56*	-2	0.9	/	9
Clc1cccc(-c2nn3c(-c4ccncc4)nnc3s2)c1	1.1	-6	/	0.5	15	55*
Cc1ccc(-n2nc3c(c2NC(=O)c2c(-c4ccccc4Cl)noc2C)CS(=O)(=O)C3)c(C)c1	0.2	79*	-4	0.5	-1	52*
NC(=O)CN1CCN(C(=O)NC2CCCCC2)CC1	1.2	-17	0	1.2	-2	-15
Cc1c(C(=O)OC(C)C)[nH]c2c1C(=O)CCC2	0.5	46	0	0.7	13	35
Cc1nc2ccccc2nc1SCC(=O)c1ccccc1	/	/	-3	/	/	/
Clc1cc(Br)ccc1OCCOCCOc1cccc2cccnc12	1.7	-71	-1	0.3	/	66*
Cn1ccnc1SCC(=O)Nc1cc(S(=O)(=O)N2CCOCC2)ccc1Cl	/	/	-1	/	/	/
C=CCOC(=O)C1=C(C)NC(=O)NC1c1ccc(Cl)cc1 (stereo unspecified)	0.3	66*	0	0	10	100*
CCCCCCn1c(=O)c(F)cn(Cc2ccc(OC)c([N+](=O)[O-])c2)c1=O	0.4	60*	0	0.7	/	30
O=C(O)CCc1nnc2n(Cc3ccc(F)cc3)c(=O)c3ccccc3n12	1	-1	-1	1	11	-2
CCOC(=O)C1=C(CN2c3ccccc3CC2C)NC(=O)NC1c1ccccc1 (stereo unspecified)	0.8	20	0	0.7	11	34
O=C(O)COc1ccc(NC(=O)c2ccco2)cc1	2.6*	-161	-4	0.9	4	8
COc1ccccc1N1CCN(C(=O)c2ccc(CS(=O)(=O)c3ccccc3OC)o2)CC1	0.2	79*	-1	0.7	-3	35
Cc1cccc2cc(C(c3nnnn3CC3CCCO3)N3CCCc4ccccc43)c(=O)[nH]c12 (stereo unspecified)	0.4	56*	-1	0.7	11	28
